Values joined by “and” are separate entries in the source; they are usually repeats but may differ in a detail not shown here. Identical values can stand only once. The whole screen tested about 16,000 compounds, of which about 2,600 (16%) were called active. Not shown: some 20% with an inconclusive outcome. Calls follow the shape of the dose curve; as a rule, active = well fitted curve in the direction sought with a large enough effect; inconclusive = small, poorly fitted or top-dose-only effect, or effect the other way; inactive = no such curve, though single readings can be large or run the other way. Only a sample is shown.
target: Cytochrome P450 2D6 (Homo sapiens) (UniProt P10635); assay: Cytochrome panel assay with activity outcomes; conditions: recombinant CYP, pro-luciferin dealkylation, luminescence, p450-cyp2d6; series mostly up to 57.1 µM; activity, negative = inhibition: at the top concentration
Sequence (P10635 whole entry, looked up): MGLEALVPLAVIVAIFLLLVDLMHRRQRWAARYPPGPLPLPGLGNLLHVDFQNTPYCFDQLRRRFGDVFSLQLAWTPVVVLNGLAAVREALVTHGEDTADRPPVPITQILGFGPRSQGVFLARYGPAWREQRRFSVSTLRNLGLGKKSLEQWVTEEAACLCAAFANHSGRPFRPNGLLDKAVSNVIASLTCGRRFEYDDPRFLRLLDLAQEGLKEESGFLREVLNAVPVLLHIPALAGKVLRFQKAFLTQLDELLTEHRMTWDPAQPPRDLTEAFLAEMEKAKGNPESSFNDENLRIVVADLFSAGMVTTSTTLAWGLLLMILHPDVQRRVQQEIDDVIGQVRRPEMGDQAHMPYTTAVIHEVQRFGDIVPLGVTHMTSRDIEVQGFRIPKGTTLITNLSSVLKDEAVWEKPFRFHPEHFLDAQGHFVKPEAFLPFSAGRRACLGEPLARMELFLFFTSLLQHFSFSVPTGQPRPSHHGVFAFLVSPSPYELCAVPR
% is scaled to controls: 0 for no effect and ±100 for the full control effect.

Compound | activity, negative = inhibition | AC50
O=C1C2=C(NC(=S)NC2c2ccc(Cl)cc2)NC(c2ccc(Cl)cc2)N1c1ccc(Cl)cc1 (centres undefined) |  | 15.8 µM (active)
O=C(N/N=C1/C[C@@H](O)[C@@H](O)[C@@H]2[C@@H]3C(=O)N(Cc4ccc5c(c4)OCO5)C(=O)[C@H]3CC[C@H]12)OCc1ccccc1 | -16.9% [at 11.4 µM] (inactive) | 
COCCn1c(=O)c(C)nc2cnc(N3CCN(C)CC3)nc21 | 14.1% (inactive) | 
c1ccc(-c2cccc(N3CC[C@@]4(CCCNC4)C3)c2)cc1 |  | 10 µM (active)
CN(C)c1ncc2nc(-c3ccccc3)c(=O)n(Cc3ccc(F)cc3)c2n1 | -8.66% (inactive) | 
CCOC(=O)Nc1ccc(NCc2ccc(F)cc2)nc1N |  | 31.6 µM (active)
COc1ccccc1CN1CCCC2(CCN(C(=O)c3cccn3C)CC2)C1 |  | 3.16 µM (active)
O=[N+]([O-])c1cc(C(F)(F)F)ccc1NCCCCNS(=O)(=O)c1ccc2ccccc2c1 | -21.4% (inactive) | 
O=C1Nc2ccccc2C1=Nc1cccc2ncccc12 | -4.91% [at 11.4 µM] (inactive) | 
COc1ccc(NC(=S)N(CCc2nc3cc(C)c(C)cc3[nH]2)Cc2cccnc2)cc1 |  | 11.2 µM (active)
COC(=O)CSc1cc(C(F)(F)F)nc(-c2ccccn2)n1 | 6.24% (inactive) | 
Cc1nc2cncnc2n(-c2ccccc2)c1=O | -8.35% (inactive) | 
CC(=O)c1ccc(-n2nnnc2SCC(=O)Nc2cccc(NC(=O)c3ccco3)c2)cc1 | -16% (inactive) | 
O=C(N/N=C1/C[C@@H](O)[C@@H](O)[C@@H]2[C@H]3C(=O)N(c4ccc(F)cc4F)C(=O)[C@@H]3CC[C@H]12)OCc1ccccc1 | -17.3% [at 11.4 µM] (inactive) | 
COc1cccc(-c2ccc3ncnc(N(C)Cc4ccco4)c3c2)c1 |  | 10 µM (active)
CCCSc1nnc2n(N)c(=O)c3ccccc3n12 | -7.37% (inactive) | 
Cc1noc(NS(=O)(=O)c2cccc3c(N(C)C)cccc23)c1C | -6% (inactive) | 
Cc1cccc(C(CC(=O)N2CCCC2)c2ccccc2)c1O (centres undefined) | -13.7% (inactive) | 
CC1CCC(=NNC(=O)Cc2ccccc2)CC1 (centres undefined) | -22% (inactive) | 
CC(C)(C)C1CCC(OCC(O)CN2CCN(c3ccccc3)CC2)CC1 (centres undefined) |  | 6.31 µM (active)
CCN(CC)S(=O)(=O)c1ccc2c(c1)nc(SCC(=O)N1CCOCC1)n2-c1ccccc1OC | -5.25% (inactive) | 
COc1ccccc1C(=O)O/N=C1/CCCc2c1ccc(OC)c2[N+](=O)[O-] | 3.73% (inactive) | 
Cn1c(=O)c2[nH]c(CCCc3ccc([N+](=O)[O-])cc3)nc2n(C)c1=O | -15.3% [at 11.4 µM] (inactive) | 
O=C1CN(C(=O)c2ccc(Br)o2)C(c2ccc(F)cc2)c2cc(Cl)ccc2N1 (centres undefined) | -25.2% (inactive) | 

Compound | activity, negative = inhibition | AC50
CCOc1ccc(N2C(=O)CN=C2Nc2ccccc2Cl)cc1 | -13.5% (inactive) | 
CC(=O)OCC(=O)[C@@]1(O)CC[C@@H]2[C@H]3CCC4=CC(=O)CC[C@]4(C)[C@]3(F)[C@@H](O)C[C@@]21C | -0.161% [at 25.6 µM] (inactive) | 
[O-][N+](CCO)(CCO)c1ncnc2nc[nH]c12 | -0.262% [at 11.4 µM] (inactive) | 
CN1CCC2(CC1)CCN(C(=O)c1ccncc1)CC2 | -9.34% (inactive) | 
Cc1cc(C(C)(C)C)c(O)c(C)c1CC1=NCCN1 |  | 12.6 µM (active) and 3.98 µM (active) and 39.8 nM (active)
COc1ccc2cc(CCC(C)=O)ccc2c1 | -4.42% [at 25.6 µM] (inactive) | 
COc1ccc(CNc2ncnc3ccc(-c4cccnc4)cc23)c(OC)c1 |  | 10 µM (active)
O=c1ccnc(SCc2ccc(Cl)cc2)[nH]1 | 6.62% [at 11.4 µM] (inactive) | 
COc1ccc(NC(=O)N2CCC3(CC2)CCN(S(C)(=O)=O)CC3)cc1 | -3.87% (inactive) | 
CC(NC(=O)CCSc1nc(-c2ccc3c(c2)OCO3)cc(C(F)(F)F)n1)c1ccccc1 (centres undefined) |  | 1 µM (active)
Cc1ccc2nc(N/N=C\c3cccc(C)n3)cc(C)c2c1 |  | 3.16 µM (active)
CC(C)(C)C(=O)NC(c1ccc(Cl)cc1)[C@]1(C)C[C@H]1C1CCCCC1 (some centres undefined) | -1.59% (inactive) | 
CC(C)CN=C(N)N=C(N)N | 7.41% [at 11.4 µM] (inactive) | 
Cc1cccc(OCC(=O)N/N=C\C=C\c2ccc3c(c2)OCO3)c1C | -10.2% (inactive) | 
O=C(N[C@@H](c1ccccc1)[C@@H]1C[C@H]1C(=O)NCc1ccccn1)OCc1ccccc1 | 1.41% (inactive) | 
O=C(O)c1nc(-c2ccccc2)[nH]c1C(=O)O | -20.9% [at 11.4 µM] (inactive) | 
Nc1ncnc2c1ncn2CCCCC(=O)O | -3.98% [at 11.4 µM] (inactive) | 
COc1cc(/C=C/C(=O)O)cc(S(=O)(=O)NCCCO)c1OC | -3.23% (inactive) | 
O=C(O)c1cc(S(=O)(=O)NCC2CCCO2)ccc1Cl (centres undefined) | 7.8% (inactive) | 
CCc1cccc(N(C)C(N)=Nc2cccc3ccccc23)c1 |  | 0.2 µM (active)
O=C(Nc1ccccc1N1CCN(C(=O)c2ccccc2)CC1)c1cc(Br)ccc1Cl | -14.4% (inactive) | 
C[C@@H](C(=O)Nc1ccc2ccccc2c1)[C@H]1C[C@]1(C)[C@H](NC(=O)Oc1ccc(F)cc1)c1ccccc1 |  | 2.51 µM (active)
O=C(O)[C@H](CCc1ccccc1)N1C(=O)c2ccccc2C1=O | 15.2% [at 11.4 µM] (inactive) | 
CC(C)Oc1ccc(C(=O)Nc2ccc(NC(=O)c3ccco3)c(Cl)c2)cc1 | -23.4% (inactive) | 

Compound | activity, negative = inhibition | AC50
O=C1NC(=O)C(c2ccccc2)(c2ccccc2)N1 | 3.16% (inactive) | 
N#CCSc1nc2cc(C(=O)N3CCCC3)ccc2c(=O)n1Cc1ccccc1 | -16.5% (inactive) | 
Cc1cccc(CNc2ncnc3ccc(-c4ccc5c(c4)OCO5)cc23)c1 |  | 0.501 µM (active)
CC(=O)NNc1nc2ccccc2s1 | -0.0209% (inactive) | 
O=C(Nc1c[nH]c(=O)[nH]c1=O)Oc1ccccc1 | -9.58% [at 11.4 µM] (inactive) | 
Cn1c(N/N=C/c2c[nH]c3ccccc23)nc2ccccc21 |  | 7.94 µM (active)
COC(=O)[C@@]1(Cc2ccc(F)cc2)[C@H]2c3cc(C(=O)N(C)C)n(Cc4c(CO)[nH]cc(C)c4=O)c3C[C@H]2CN1C(=O)c1ccccc1 |  | 15.8 µM (active)
Cc1cccc(C(=O)NNC(=O)C(=O)NC(C)(C)C)c1 | 8.26% (inactive) | 
COC(=O)C1=CO[C@@H](C)[C@H]2CN3CCc4c([nH]c5ccccc45)[C@@H]3C[C@H]12 |  | 0.002 µM (active)
CN(CC(=O)O)Cc1c(O)c(Cl)cc(Cl)c1Cl | 8.14% [at 11.4 µM] (inactive) | 
Cc1noc(C)c1-c1cncnc1NC1CC1 | -5.38% (inactive) | 
COc1ccc(C(=O)O/N=C/c2ccc(S(=O)c3ccc(Cl)cc3)nc2)cc1 (centres undefined) | 4.34% (inactive) | 
Cc1cc(Nc2ccc(Cl)cc2)nc(N)n1 | -29.1% (inactive) | 
CC(=O)SCC[N+](C)(C)C | -1.14% (inactive) | 
CCCC[C@@H]1C[C@H]1C(NC(=O)c1cccs1)c1ccc(-c2ccccc2)cc1 (some centres undefined) | 4.23% (inactive) | 
Cc1cc(NC(=O)CSc2n[nH]c(-c3cccs3)n2)no1 | -3.95% (inactive) | 
C[N+]1(C)CCc2cc(O)c(O)cc2[C@H]1Cc1ccc(O)c(O)c1 | -2.15% [at 11.4 µM] (inactive) | 
CCNS(=O)(=O)c1ccc(NC(=O)c2cc(C(F)(F)F)nn2C)cc1 | 5.15% (inactive) | 
CC(C)=NOCc1cccc(-c2cc(-c3ccccc3)no2)c1 | -6.68% [at 11.4 µM] (inactive) | 
CCOC(=O)COc1c(OC)cc(Cl)cc1C1Nc2ccccc2C(=O)N1c1ccc(F)cc1 (centres undefined) | -14.9% (inactive) | 
O=C(NN1C(=O)c2ccccc2C1=O)C1CCCCC1 | -6.28% (inactive) | 
COc1cccc([C@@H]2Oc3ccc(Br)cc3C(=O)[C@H]2O)c1 |  | 3.16 µM (active)
O=C(N/N=C/c1cccc(F)c1)c1csc2c1CCCC2 | -28.5% (inactive) | 
COc1ccc(-n2c(=O)c(C)nc3cnc(OC)nc32)cc1 | 6.93% (inactive) | 

Compound | activity, negative = inhibition | AC50
Cc1cc(C(=O)N/N=C/c2cccc(OC(=O)c3ccco3)c2)n[nH]1 |  | 17.8 µM (active)
O=[N+]([O-])c1ccc(N2CCN(Cc3ccccc3)CC2)c(S(=O)(=O)N2CCOCC2)c1 | -18.2% (inactive) | 
CN1C(=O)/C(=C\c2ccccc2)Sc2ccc(C(=O)N3CCN(c4ccccn4)CC3)cc21 | -1.49% (inactive) | 
C[C@H](c1ccccc1)N1C(=O)[C@H]2[C@@H]3[C@H](O)[C@H](O)CC(=O)[C@H]3CC[C@H]2C1=O | 4.75% [at 11.4 µM] (inactive) | 
CCOc1ccccc1NC(=O)C1Cc2ccccc2CN1S(C)(=O)=O (centres undefined) | -15.2% (inactive) | 
O=C(c1cc(C(F)(F)F)cc(C(F)(F)F)c1)N1CCC2(CC1)CCN(c1ccncc1)CC2 |  | 15.8 µM (active)
CCN(CC)S(=O)(=O)c1ccc(OC)c(NC(=O)c2cc([N+](=O)[O-])ccc2Cl)c1 | 7.36% (inactive) | 
Cn1cc[nH]c1=S | 6.67% [at 25.6 µM] (inactive) | 
COc1ccc(-c2nc3cnc(N4CCNCC4)nc3n(Cc3cccs3)c2=O)cc1 | -6.46% (inactive) | 
CC/C=C\CC[C@H](O)C1=CCCCC1=O | 0.601% [at 11.4 µM] (inactive) | 
C[C@@](N)(Cc1c[nH]c2ccccc12)C(=O)O | 5.35% [at 11.4 µM] (inactive) | 
Cc1ccc(S(=O)(=O)/N=C2/NC(=O)/C(=C/c3cccnc3)S2)cc1 | -9.7% (inactive) | 
COC(=O)C1=C(C)NC(C)=C(C(=O)OCCSc2ccccc2)[C@@H]1C |  | 25.1 µM (active)
Cn1cccc1C(=O)N1CCC2(CC1)CCN(c1ccc(-c3ccccc3)cc1)CC2 | -0.937% (inactive) | 
N/N=C1/CC(=O)NC(=O)N1 | -6.83% [at 11.4 µM] (inactive) | 
Fc1ccc(C2CC(c3ccco3)=NN2c2ccccc2)cc1 (centres undefined) |  | 8.91 µM (active)
CCCCN=C1N/C(=C\c2ccco2)C(=O)N1c1ccccc1 | -29.6% (inactive) | 
C/C(CCN1CCCCc2nc(C)c(C)cc21)=N\OC[C@@H](C)[C@H](OCc1ccccc1)C(C)C | -1.58% [at 11.4 µM] (inactive) | 
Cc1occc1C(=O)NNC(=O)c1ccc(F)cc1 | -29% (inactive) | 
CS(=O)(=O)c1ccccc1-c1nc(-c2cc(C(F)(F)F)cc(C(F)(F)F)c2)no1 | -2.41% (inactive) | 
COn1c(SC(C)C)nc2ccccc2c1=O | -13.7% (inactive) | 
Cc1noc(C)c1C(=O)N1CCC[C@@]2(CCN(Cc3ccccc3)C2)C1 |  | 7.94 µM (active)

Reference: PubChem BioAssay AID1851 (National Center for Advancing Translational Sciences (NCATS), 2009)
